Screening results: PubChem BioAssay, National Center for Advancing Translational Sciences (NCATS)
LASV entry inh = Lassa virus entry inhibition; Lassa virus pseudotype entry inhibition, cell reporter; Potency, µM (top dose mostly 37.9 µM), for inactives: at the top dose activity change, negative = inhibition, hits mostly inhibitors; 1.2% of 300,000 active; AID 540256; calls by dose curve; tested in HEK293 cells; note: potency is the fitted concentration of half-maximal effect; nearly all actives have a fitted effect of over 50% in size
Vaccinia Venus = inhibitors of vaccinia virus (Venus reporter) | 0.46% of 330,000 active | AID 720580 | Potency, µM (highest dose often 36.5 µM), for inactives: at the top dose activity change, negative = inhibition, most hits filed as inhibitors | Vaccinia virus Venus reporter expression, fluorescence; calls by dose curve; tested in A549 cells; note: potency is the fitted concentration of half-maximal effect; nearly all actives have a fitted effect of over 30% in size
Vaccinia mCherry = vaccinia inhibition (mCherry reporter); 0.63% of 310,000 active; Vaccinia virus mCherry reporter infection, fluorescence; Potency, µM (doses to about 36.5 µM), for inactives: top-dose activity change, negative = inhibition, usual class: inhibitors; AID 720579; calls by dose curve; tested in A549 cells; note: potency is the fitted concentration of half-maximal effect; nearly all actives have a fitted effect of over 35% in size
Marburg entry inh = Marburg virus entry inhibition. Marburg virus pseudotyped entry inhibition, cell reporter. Potency, µM (series often up to 37.8 µM), without a hit: at the highest dose activity change, negative = inhibition, actives largely listed as inhibitors. 1.8% of 300,000 active; calls by dose curve; tested in HEK293 cells; note: potency is the fitted concentration of half-maximal effect
HCMV antiviral = blocks human cytomegalovirus replication | 4.5% of 410,000 active | HFF cells, HCMV-luciferase reporter, 72 h; stronger effect = lower value | AID 1259415 | activity change, negative = inhibition, % at 57.5 µM; in the data active = activity change below about -60%; inconclusive = no clear call, values can overlap the other calls; inactive = above about -39%
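Human foreskin fibroblasts infected with luciferase-reporter HCMV at MOI 1 PFU/cell, compounds at two doses. Luciferase measured 72 h post infection; normalized to buffer-only basal and Salinomycin (10uM) controls.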
FMDV inh = blocks foot and mouth disease virus; FMDV antiviral cell-based qHTS; 1.2% of 410,000 active; Potency, µM (titrated, usually from 57.9 µM), without a hit: top-dose activity change, negative = inhibition, actives largely listed as inhibitors; AID 1159524; calls by dose curve; tested in HEK293T cells; note: read-out not given here; potency is the fitted concentration of half-maximal effect; nearly all actives have a fitted effect of over 45% in size
* = called active by the depositor; i = inactive; ? = inconclusive; . = no result given; [ ] = dose if it differs, or a comment. A selection: hits, their analogues and other compounds. The true share with any hit is near 6.5%. % is set by controls: 0 for no effect and ±100 for the full control effect.

SMILES | LASV entry inh | Vaccinia Venus | Vaccinia mCherry | Marburg entry inh | HCMV antiviral | FMDV inh
COC(=O)CCCC1=CC2=C(c3ccccc3)C(=O)C(C)(OC(=O)C3CCCC3)C(=O)C2=CN1c1ccccc1 (configuration not stated) | . | -13% | i | 4%[14.2 µM] | 30 | -4%
Cc1cc(C)c(C(=O)N2CCCC(N3CCN(c4ccc(F)cc4)CC3)C2)o1 (configuration not stated) | ? | -14% | -13% | ? | -69* | ?
O=C(CN1C(=O)CCC1=O)c1ccc(-c2ccccc2)cc1 | ? | -10% | i | ? | -28 | 22%
CC(=O)Nc1ccc(NC(=O)c2cc(-c3cc(C)cc(C)c3O)n[nH]2)cc1 | . | . | . | . | ? | -30%
O=C(Nc1cc(Br)c(O)c(Br)c1)c1cccc(NC(=O)c2ccco2)c1 | . | . | . | . | 26 | -20%
COc1ccc(/C=C/c2nc3ccccc3n2C)cc1 | 0.11µM* | ? | ? | ? | -85* | 1.8µM*
C=CCN1C(=O)/C(=C/c2cc(C)n(-c3cccnc3)c2C)C(=O)NC1=S | 1% | 13% | -9% | 32% | -14 | 35µM*
O=C1Nc2ccc(C(=O)c3ccco3)cc2/C1=C/c1cc(Cl)c(O)c(Cl)c1 | 3.1µM* | . | . | . | . | .
Cc1onc(-c2ccccc2)c1C(=O)Nc1cc(C(F)(F)F)ccc1N1CCOCC1 | ? | ? | ? | ? | -34 | -26%
CCC1Sc2ccccc2N(CC(=O)NCc2ccc(C)cc2)C1=O (configuration not stated) | ? | 0% | -2% | . | 7 | -4%
NC(=O)c1ccccc1NC(=O)Cn1nc(Cc2cccnc2)c2ccccc2c1=O | -14%[46.1 µM] | -11% | -21% | ? | ? | -14%
Cc1ccc(NC(=S)NCc2cccs2)cc1 | 9% | ? | . | ? | 40 | 42%
CCCOc1ccc(C(=O)N/N=C/c2c[nH]c3ccc(Br)cc23)cc1 | ? | -16% | -25% | -15%[46.1 µM] | -31 | -11%
O=C1c2ccccc2C(=O)N1CCCCc1cn(C[C@H]2CC[C@@H]([C@@H]3CC[C@H](Cn4cc(CCCCN5C(=O)c6ccccc6C5=O)nn4)O3)O2)nn1 | . | -4% | -9% | . | 12 | 25µM*
COc1c(Cl)cc(Cl)cc1/C=N/NC(=O)c1nnn(-c2nonc2N)c1CN1CCC(C)CC1 | 1%[46.1 µM] | -1% | i | -29%[46.1 µM] | -8 | -17%
COc1cc2[nH]c(=O)n(Cc3ccc(C(=O)N4CCN(c5ccc(Cl)cc5)CC4)cc3)c(=O)c2cc1OC | -24%[46.1 µM] | ? | ? | ? | -9 | 25µM*
Cc1cc(=O)n(CCc2ccccc2)c(O)c1C#N | ? | -5% | . | ? | 5 | 8%
CN(C)S(=O)(=O)c1ccc2nc(NC(=O)c3cccnc3)sc2c1 | ? | . | . | 2% | 73 | 33%
CCC(C(=O)Nc1ccc(C(C)C)cc1)n1nc(C)n2c(cc3cc(C)ccc32)c1=O (configuration not stated) | -7%[46.1 µM] | -27% | -29% | ? | 9 | 13%
COc1ccccc1CNC(=O)C1CCN(S(=O)(=O)c2cccc3cccnc23)CC1 | . | -9% | 8% | -5% | -71* | 0%
Cc1cc(C)c(NC(=O)c2ccc3nc(C(C)C)oc3c2)c(C)c1 | -12%[46.1 µM] | 13% | -5% | . | -15 | -9%
COc1ccc(NC(=O)c2ccc3c(c2)S(=O)(=O)c2ccccc2C3=O)cc1 | . | 3% | -12% | . | -63* | -17%
CN(C)c1ccc(CNC(=O)c2csc(N3CCN(CCc4ccccc4)C3=O)n2)cc1 | . | . | . | . | -1 | .
O=C(c1cccnc1)C1CCCN(Cc2ccc3c(c2)CN(C(=O)c2ccc4[nH]ccc4c2)CCO3)C1 (configuration not stated) | . | 10% | -2% | . | . | -10%
O=C(CN(Cc1ccccc1)C(=O)CCl)c1cccc(Br)c1 | . | -16% | i | . | -99* | ?
O=C(N1CCCCC1)N1CCC[C@@H]1c1noc2ccccc12 | . | . | . | . | -20 | .
CCN(CC)S(=O)(=O)c1ccc2c(c1)N(CC(=O)NCCCN1CCN(c3cc(C)ccc3C)CC1)C(=O)CO2 | ? | -22% | ? | . | -99* | 0%
